Screening results as filed in PubChem BioAssay.
MEKK2mut PB1 HTS = MEK5 binding signal on mutant MEKK2 PB1, primary screen, biochemical, multiplex bead flow cytometry, Alexa488-MEK5. percent response, % at 10 µM. hit rate 0.35% among 290,000. Alexa488-MEK5 binding to MEKK2 mutant; in the data active = percent response above about 24%, passing the limit was not always enough
TMEM16A act = TMEM16A chloride channel activators or potentiators, primary screen, cell-based, HTS; HEK293 TMEM16A/YFP-H148Q/I152L, iodide quench fluorescence; hits give low values; B-score at 10 µM; hit rate 0.3% among 340,000;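 active = fluorescence-ratio B-score plate-corrected deviation score at least 3 library SD below zero, with starting fluorescence score within 5 deviations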;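 also: channel opened by trigger with iodide after compound preincubation; score built on the fluorescence ratio of max minus min over baseline; more negative score means more quench and so TMEM16A activation or potentiation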
MEKK3 PB1 HTS = modulators of MEKK3-MEK5 PB1 binding, primary screen, biochemical, wildtype MEKK3, multiplex bead flow cytometry, Alexa488-MEK5. bead-based flow cytometry, Alexa488-MEK5 binding to MEKK3; actives lie on both sides; 0 = blocked by unlabeled MEK5, 100 = vehicle. binding response (% of control), % at 10 µM. hit rate 1.4% among 290,000. Mitogen-activated protein kinase kinase kinase 3 (Homo sapiens), Q99759;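 active = binding response more than 3 SD above or below the average of its plate-row segment, actives on both sides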;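 also: Alexa488 bead fluorescence after subtracting the streptavidin-only scavenger bead signal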
Target sequence (Q99759 whole entry, looked up): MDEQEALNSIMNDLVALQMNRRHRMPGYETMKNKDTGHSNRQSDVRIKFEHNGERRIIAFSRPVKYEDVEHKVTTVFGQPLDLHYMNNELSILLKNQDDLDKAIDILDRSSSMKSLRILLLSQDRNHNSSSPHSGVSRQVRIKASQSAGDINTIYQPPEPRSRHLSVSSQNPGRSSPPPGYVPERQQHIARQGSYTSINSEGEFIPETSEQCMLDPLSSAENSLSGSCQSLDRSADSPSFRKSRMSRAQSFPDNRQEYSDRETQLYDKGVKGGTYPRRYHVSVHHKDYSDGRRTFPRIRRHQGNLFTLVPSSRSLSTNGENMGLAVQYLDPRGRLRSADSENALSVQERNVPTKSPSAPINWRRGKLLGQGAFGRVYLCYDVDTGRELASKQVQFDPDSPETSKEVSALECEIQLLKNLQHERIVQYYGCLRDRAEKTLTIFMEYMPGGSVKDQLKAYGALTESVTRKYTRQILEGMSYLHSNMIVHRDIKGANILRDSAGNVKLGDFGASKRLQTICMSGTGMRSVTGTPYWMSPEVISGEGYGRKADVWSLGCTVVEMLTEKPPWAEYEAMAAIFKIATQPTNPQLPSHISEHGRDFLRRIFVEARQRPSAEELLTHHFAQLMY
ANO1 block = TMEM16A chloride channel inhibitors, primary screen, cell-based, HTS; hit rate 1.2% among 310,000; HEK293 TMEM16A/YFP iodide influx fluorescence, ionomycin; normalized B-score (activity score, 25-100; higher = stronger inhibition) at 10 µM; AID 588511, 2011; Anoctamin-1 (Mus musculus), Q8BHY3;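 active = ratio plate-corrected score three or more library SD toward inhibition, starting fluorescence score within five deviations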;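 also: score derived from kinetic fluorescence span divided by baseline fluorescence per well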
NTR1 agonist = agonists of human NTR1, primary screen, imaging, U2OS cells, beta-arrestin-GFP, high content | Neurotensin receptor type 1 (Homo sapiens), P30989 | NTR1-U2OS beta-arrestin-GFP spot imaging, agonist mode | activation, % at 20 µM | hit rate 0.17% among 330,000 | AID 493036, 2011;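 active = activation at or above 40% of the spot to cytoplasm intensity ratio, with at least 20 cells analyzed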;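 also: 0% = DMSO without peptide and 100% = 100 nM NTR1 peptide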
MEKK2wt PB1 HTS = modulators of MEK5 binding to wildtype MEKK2, primary screen, biochemical, multiplex bead flow cytometry, Alexa488-MEK5; hit rate 1.1% among 290,000; AID 1531, 2009; Alexa488-MEK5 binding to MEKK2 WT; actives lie on both sides; binding response (% of control), % at 10 µM; Mitogen-activated protein kinase kinase kinase 2 (Homo sapiens), Q9Y2U5; in the data active = binding response below about 67% or above about 130%
* hit, by the source's call; i = inactive; x = no result shown; ! = not confirmed by another sample; [ ] = dose if it differs, or a comment. Sampled rows, rich in hits. Any-hit rate of the full collection: about 3.4%.

SMILES | MEKK2mut PB1 HTS | TMEM16A act | MEKK3 PB1 HTS | ANO1 block | NTR1 agonist | MEKK2wt PB1 HTS
Nc1c(C(=O)NCc2ccccc2)c2nc3ccccc3nc2n1CCCN1CCOCC1 | 2.0 | i | 106.0 | i | 4.1 | 106.0
CCOC(=O)C(CCCCCOc1ccc([N+](=O)[O-])cc1)C(=O)OCC | -5.0 | i | 95.0 | 100* | -0.8 | 94.0
NNC(=O)c1nc[nH]c1C(=O)Nc1ccccc1 | 6.0 | i | 100.0 | i | 0.5 | 103.0
Cc1ccc(NC(=S)N(CCCN2CCCC2)Cc2cccn2Cc2ccc(Cl)cc2)cc1C | 74.0* | i | 108.0 | i | 26.8 | 228.0*
Cc1ccc(NC(=S)N(CCCN2CCCC2)Cc2cccn2Cc2ccc(Cl)cc2)cc1Cl | 25.0 | i | 112.0 | i | 13.2 | 317.0*
CCCCN(CC)CCNC(=O)c1cn(C)c(=O)c2c1c1ccccc1n2C | 7.0 | i | 105.0 | i | 0.8 | 110.0
COc1ccccc1CNC(=O)[C@@H]1CCCN1S(=O)(=O)c1ccccc1F | -2.0 | i | 101.0 | i | -1.0 | 101.0
COc1ccc(C(CNC(=O)c2ccc(N3CCCC3=O)cc2)N(C)C)cc1 (centres undefined) | 12.0 | i | 105.0 | 25* | -0.4 | 106.0
CC(=O)Nc1ccc2cc3ccc(NC(C)=O)cc3nc2c1 | -41.0 | -9.81* | 58.0 | i | x | 65.0
COC(=O)C/C=N/N=C1/NC(=O)/C(=C/C(=O)O)S1 | 3.0 | i | 96.0 | i | -1.1 | 1.0*
Cc1ccc(S(=O)(=O)C2(C(=O)NC3CCCCC3)CC2)cc1 | 2.0 | i | 106.0 | i | -0.3 | 107.0
Cc1ccc(S(=O)(=O)/N=C2/NC(=O)/C(=C/c3ccccc3)S2)cc1 | -1.0 | i | 110.0 | 100* | 0.6 | 105.0
Cc1ccc(CNC(=O)c2ccc(N3CCCC3=O)cc2)cc1 | 2.0 | i | 100.0 | i | 1.5 | 97.0
CC(C)Cn1c(-c2ccco2)n[nH]c1=S | -3.0 | i | 99.0 | 25* | -1.2 | 100.0
Nc1ccc2c(c1)COc1ccccc1O2 | 8.0 | i | 102.0 | i | 0.2 | 105.0
CCN1CCN(C(=S)c2ccc(OCC(=O)NCc3ccccc3)cc2)CC1 | -2.0 | i | 99.0 | i | 0.8 | 96.0
O=C(NC1CCCCC1)C(c1ccccc1F)N(C(=O)c1csnn1)C1CCCC1 (centres undefined) | 0.0 | i | 96.0 | i | 0.5 | 94.0
O=C1ON=C(c2ccccc2)/C1=C/c1ccc(O)c(O)c1 | 3.0 | i | 104.0 | i | 27.7 | 104.0
Cc1ccc2[nH]c(=O)c(CN(CCCN3CCOCC3)C(=O)Nc3ccc(Cl)cc3)cc2c1 | 7.0 | i | 104.0 | i | -0.6 | 120.0
COCc1cc(C)nc(SCC(=O)NC2CCCCC2C)c1C#N (centres undefined) | 8.0 | i | 107.0 | i | -0.5 | 107.0
CSc1cccc(NC(=O)C2CCCN(S(=O)(=O)c3cnc[nH]3)C2)c1 (centres undefined) | 2.0 | -11.6* | 106.0 | x | x | 107.0
CCc1ccc(NC(=O)C(=O)NCc2ccccn2)cc1 | -12.0 | i | 82.0 | i | 0.8 | 83.0
Cc1nccc(-c2cccc(N/N=C(\C#N)C(=O)c3ccccc3)c2)n1 | -2.0 | i | 95.0 | 100* | 1.6 | 96.0
O=C(O)CCNc1cc(N2CCN(C(=O)c3ccco3)CC2)c2noc3c2c1C(=O)c1ccccc1-3 | -17.0 | i | 63.0*[inhibitor] | i | -0.3 | 48.0*[inhibitor]
COc1cc(C(=O)Nc2nc(-c3ccc(F)cc3)cs2)ccc1OCC(=O)N1CCOCC1 | -1.0 | i | 102.0 | 25* | -0.5 | 105.0
SMILES | MEKK2mut PB1 HTS | TMEM16A act | MEKK3 PB1 HTS | ANO1 block | NTR1 agonist | MEKK2wt PB1 HTS
CCSc1nnc(N2C(=O)C(O)=C(C(=O)c3ccco3)C2c2cccc(OC)c2)s1 (centres undefined) | 2.0 | -6.9* | 100.0 | i | 0.2 | 102.0
Cc1ccc(S(=O)(=O)N(C)C)cc1NC(=O)C(C)OC(=O)C1CCCC1 (centres undefined) | x | i | x | i | 0.0 | x
Cc1ccc(C2=NN(CCC(=O)NC3CCCC3)C(=O)CC2)cc1 | 2.0 | i | 101.0 | i | 0.3 | 99.0
O=C(O)c1ccc(CSc2nc3ccccc3c(=O)n2-c2ccccc2)cc1 | 8.0 | i | 111.0 | i | 2.0 | 114.0
COc1ccc(NC(=S)NNc2ccc([N+](=O)[O-])cc2S(=O)(=O)Nc2ccc(C)cc2C)cc1 | -1.0 | i | 99.0 | 100* | 2.2 | 98.0
Cc1cc(C)c(C(=O)CN2C(=O)C(=O)N(C3CCCC3)C2=O)cc1C | x | i | x | x | 0.1 | x
Cc1nc(N2CCN(C(=O)COc3ccccc3)CC2)c2c(C)c(C)sc2n1 | -4.0 | i | 101.0 | 100* | 3.1 | 104.0
CSc1nc2ccc(NS(=O)(=O)c3ccc(Br)s3)cc2s1 | -4.0 | i | 94.0 | 25* | 0.7 | 91.0
Cc1ccc(-n2cc(CN3CCC(CO)(Cc4ccccc4)CC3)cn2)cc1 | -2.0 | x | 89.0 | i | 0.3 | 107.0
NC(=O)COC(=O)c1ccccc1OCc1ccc(Cl)cc1 | -2.0 | -25.4* | 92.0 | i | 1.8 | 91.0
COc1cccc2c1C(=O)c1c(O)c3c(c(O)c1C2=O)C[C@@](O)(C(=O)CO)C[C@@H]3O[C@H]1C[C@H](N)[C@H](O)[C@H](C)O1 | -9.0 | i | 47.0*![inhibitor] | i | -3.1 | 50.0*![inhibitor]
N#Cc1ccc(/C=N/NC(=O)c2cc(-c3cccs3)nc3ccccc23)cc1 | 8.0 | i | 101.0 | i | 3.1 | 103.0
O=C(NC(=S)NNC(=O)[C@H]1C[C@@H]1c1ccccc1)c1cccc(F)c1 | -15.0 | i | 93.0 | 100* | 1.5 | 92.0
CC1=CC(=O)c2ccccc2C1=O | -2.0 | i | 82.0 | i | -0.2 | 103.0
Cn1c(C(=O)Nc2ccc3c(c2)OCO3)cc2c(=O)n(C)c3ccccc3c21 | 2.0 | -6.79* | 102.0 | i | 5.5 | 99.0
C#CCOCCOCCOCCNc1nc(N2CCN(C(=O)CCCCCCCCCCNC(=O)[C@H]([C@@H](C)CC)n3cc(CCCCN=C(N)N)nn3)CC2)nc(N2CCN(C(=O)CCCCCCCCCCNC(=O)[C@H](CO)n3cc(CCCCCN)nn3)CC2)n1 | x | -19.9* | x | 100* | 1.8 | x
C/C(=N/N1CCN(c2ccccc2)CC1)c1cccc([N+](=O)[O-])c1 | 10.0 | i | 102.0 | i | 1.1 | 106.0
COC(=O)c1sc2cc([N+](=O)[O-])cc(SCC(C)C)c2c1N | 7.0 | i | 99.0 | i | 4.6 | 9.0*
